Results filed as inconclusive are left out. Where a call stands in place of a potency, no number is given. Activity calls are given as the source filed them. Calls follow the shape of the dose curve; as a rule, active = well fitted cell-killing curve with a large enough effect; inconclusive = small, poorly fitted or top-dose-only effect, or effect the other way; inactive = no such curve, though single readings can be large or run the other way.
assay: Quantitative High-Throughput drug screen in 47 multiple myeloma cell lines against the NCATS MIPE library collection: UTMC2_PLB cell viability assay (AID 1919868); conditions: CellTiter-Glo ATP luminescence, 48 h; viability (% of DMSO control): at 45.8 µM (top of the series); also: nearly all actives have a fitted effect of over 55% in size
Outline: (§1)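 ATP-based CellTiter-Glo luminescence after 48 h drug exposure (37 °C, 5% CO2) of 500 myeloma cells per well. DMSO-only wells set 100% viability, media-only wells 0%; MIPE 4.0 library added by pin tool.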
Potency is read from the fitted curve at half-maximal effect.

SMILES	Potency
CC(C)OC(=O)C1=CN(C(=O)c2ccc(F)c(F)c2)CC(C)(C)c2c1[nH]c1ccccc21	inactive
CC(C)NCC(O)COc1ccc(COCCOC(C)C)cc1 (configuration not stated)	inactive
CC1(C)Cc2c(-c3ccccc3)c(-c3ccc(Cl)cc3)c(CC(=O)O)n2C1	16.6 µM (active)
Cc1cccc(-c2[nH]c(C(C)(C)C)nc2-c2ccc3nccnc3c2)n1	2.64 µM (active)
CCCn1c(=O)c2[nH]c(C34CC5CC3C[C@@H](C5)C4)nc2n(CCC)c1=O	inactive
O=S(=O)(N=Cc1c(O)ccc2ccccc12)c1cccs1	18.7 µM (active)
O=c1n(CCCN2CCN(c3cccc(Cl)c3)CC2)nc2ccccn12	inactive
OC(CN1CCC(Cc2ccc(F)cc2)CC1)c1ccc(Cl)cc1 (configuration not stated)	inactive

assay: Quantitative High-Throughput drug screen in 47 multiple myeloma cell lines against the NCATS MIPE library collection: PE2_PLB cell viability assay (AID 1919869); conditions: PE2_PLB myeloma cells viability, ATP luminescence, 48 h; series mostly up to 45.8 µM; also: nearly all actives have a fitted effect of over 35% in size
Outline: as §1

SMILES	Potency
CC(C)OC(=O)C1=CN(C(=O)c2ccc(F)c(F)c2)CC(C)(C)c2c1[nH]c1ccccc21	inactive
NC(=O)C1CCCc2c1[nH]c1ccc(Cl)cc21 (configuration not stated)	16.6 µM (active)
CCN(CC)CCCC(C)Nc1ccnc2cc(Cl)ccc12 (configuration not stated)	inactive
COc1cc2c(cc1OC)CN(CCc1ccc(NC(=O)c3cccc4c(=O)c5cccc(OC)c5[nH]c34)cc1)CC2	20.9 µM (active)
CC1(C)Cc2c(-c3ccccc3)c(-c3ccc(Cl)cc3)c(CC(=O)O)n2C1	20.9 µM (active)
COc1nc(-c2ccc3c(c2)OCO3)n(-c2ccc(NC(=O)CSc3ccccc3)cc2)n1	inactive
CCc1ccc(CCOc2ccc(CC3SC(=O)NC3=O)cc2)nc1 (configuration not stated)	inactive
Cc1cccc(-c2[nH]c(C(C)(C)C)nc2-c2ccc3nccnc3c2)n1	2.09 µM (active)
CCCC(CCC)C(=O)O	inactive
Nc1ccc(S(=O)(=O)Nc2ccnn2-c2ccccc2)cc1	inactive
CCCn1c(=O)c2[nH]c(C34CC5CC3C[C@@H](C5)C4)nc2n(CCC)c1=O	inactive
Cc1ccccc1C(OCCN(C)C)c1ccccc1 (configuration not stated)	inactive
CCCc1nc2c(C)cc(-c3nc4ccccc4n3C)cc2n1Cc1ccc(-c2ccccc2C(=O)O)cc1	11.8 µM (active)
Cc1c(C)c2c(c(C)c1O)CCC(C)(COc1ccc(CC3SC(=O)NC3=O)cc1)O2 (configuration not stated)	20.9 µM (active)
O=c1n(CCCN2CCN(c3cccc(Cl)c3)CC2)nc2ccccn12	inactive
CCc1cc(Nc2nccc(-c3c(-c4ccc(OC)c(C(=O)Nc5c(F)cccc5F)c4)nc4ccccn34)n2)c(OC)cc1N1CCC(N2CCN(S(C)(=O)=O)CC2)CC1	5.26 µM (active)
c1ccc(-c2nn3c(c2-c2ccnc4cc(OCCN5CCOCC5)ccc24)CCC3)nc1	10.5 µM (active)
Cc1n[nH]c(C)c1Cc1sc2c(c1C(=O)N1C[C@H](O)CO1)c(=O)n(C)c(=O)n2CC(C)C	0.235 µM (active)
COCC(=O)NCC=Cc1ccc2ncnc(Nc3ccc(Oc4ccc(C)nc4)c(C)c3)c2c1	16.6 µM (active)
NC(=O)c1cnccn1	inactive
OC(CN1CCC(Cc2ccc(F)cc2)CC1)c1ccc(Cl)cc1 (configuration not stated)	inactive
COCCNCCCn1c(C(=O)CF)c(-c2ccc(C)cc2)c2c(N)ncnc21	14.8 µM (active)
Cn1c(=O)c(F)c(Nc2ccc(I)cc2F)c2c(=O)n(C[C@@H](O)CO)cnc21	9.35 µM (active)
O=C(C=Cc1ccc(/C=C/C(=O)Nc2ccc(C3=NCCN3)cc2)cc1)Nc1ccc(C2=NCCN2)cc1	inactive
